According to PubChem BioAssay AID1851 (National Center for Advancing Translational Sciences (NCATS), 2009):
The whole screen tested about 16,000 compounds, of which about 5,800 (36%) were called active. Roughly 23% stayed inconclusive and do not appear here. The call rests on the fitted dose curve; in most records, active means well fitted curve in the direction sought with a large enough effect; inconclusive means small, poorly fitted or top-dose-only effect, or effect the other way; inactive means no such curve, though single readings can be large or run the other way. The list shows a part of the results.

The compounds below were run against Cytochrome P450 2C19 (Homo sapiens) (UniProt P33261) (assay: Cytochrome panel assay with activity outcomes). Conditions: recombinant CYP, pro-luciferin dealkylation, luminescence, p450-cyp2c19; series mostly up to 57.1 µM.
Cytochrome P450 2C19 (Homo sapiens), sequence (P33261 whole entry, looked up): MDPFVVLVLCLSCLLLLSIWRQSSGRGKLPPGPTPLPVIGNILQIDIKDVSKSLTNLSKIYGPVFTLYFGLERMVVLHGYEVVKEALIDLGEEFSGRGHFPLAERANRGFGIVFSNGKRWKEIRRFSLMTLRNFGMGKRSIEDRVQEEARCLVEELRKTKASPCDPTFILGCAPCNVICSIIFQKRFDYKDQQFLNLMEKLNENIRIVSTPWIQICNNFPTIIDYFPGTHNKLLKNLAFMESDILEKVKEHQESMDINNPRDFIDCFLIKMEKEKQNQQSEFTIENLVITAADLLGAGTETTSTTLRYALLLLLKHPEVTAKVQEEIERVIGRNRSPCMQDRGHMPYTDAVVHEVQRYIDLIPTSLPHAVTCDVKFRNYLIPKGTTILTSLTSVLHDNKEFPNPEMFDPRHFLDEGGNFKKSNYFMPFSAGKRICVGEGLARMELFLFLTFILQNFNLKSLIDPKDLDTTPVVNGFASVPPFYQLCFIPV
On the % scale 0 is the no-effect control and ±100 the full control effect.

Row | SMILES | AC50 | activity, negative = inhibition
1 | O=c1c2ccccc2nnn1CSc1ccc2c(c1)OCCO2 | 1.12 µM (active) | –
2 | COCC(=O)N1CCC2(CC1)CCN(c1ncccn1)CC2 | inactive | –
3 | CC(NC(=O)CN1CCCC1)C12CC3CC(CC(C3)C1)C2 (configuration not stated) | 15.8 µM (active) | –
4 | COc1ccc(-n2c(=O)c(-c3cn(C)c4ccccc34)nc3cnc(N4CCNCC4)nc32)cc1 | inactive | –
5 | CN(Cc1ccco1)c1cc(-c2ccccc2C(F)(F)F)ncn1 | 10 µM (active) | –
6 | CCS(=O)(=O)N1CCCC(C(=O)NCCCOC(C)C)C1 (configuration not stated) | inactive | –
7 | O=c1oc2c(CN3CCOCC3)c(O)ccc2c2ccccc12 | 14.1 µM (active) | –
8 | N#Cc1ccc(-c2ccc(F)cc2)nc1Oc1ccc(Cl)c(Cl)c1 | 3.55 µM (active) | –
9 | COc1ccc(CNc2ncnc3ccc(-c4c(C)noc4C)cc23)c(OC)c1 | 10 µM (active) | –
10 | COc1cccc(-c2ccc3ncnc(NCc4cnc(C)cn4)c3c2)c1 | 15.8 µM (active) | –
11 | Cc1ccnc(NC(=O)c2cccc(NC(=O)COc3ccccc3)c2)c1 | 15.8 µM (active) | –
12 | CC1CCC(=NNC(=O)Cc2ccccc2)CC1 (configuration not stated) | 25.1 µM (active) | –
13 | CCn1c(C)c(/C=N/Nc2nc3ccccc3s2)c2ccccc21 | 3.16 µM (active) | –
14 | COc1ccc(NC(=O)N2CC[C@@]3(CCCN(S(C)(=O)=O)C3)C2)cc1 | inactive | –
15 | Oc1cccc(-c2nc3c4c(ncn3n2)-c2ccccc2CC42CCCC2)c1 | 25.1 µM (active) | –
16 | Cc1cc(-c2cc(-c3ccc(Cl)cc3)nc(N)c2C#N)co1 | 0.282 µM (active) | –
17 | CCCc1ccc(Oc2cc(C)nc(N3CCOCC3)n2)cc1 | 11.2 µM (active) | –
18 | O=C1c2ccccc2N[C@H](c2cc(Cl)cc(Cl)c2O)N1CCc1ccccn1 | 3.98 µM (active) | –
19 | CCCCOc1cc(C(=O)NCCN(CC)CC)c2ccccc2n1 | inactive | –
20 | O=C(c1ccncc1)N1CCC2(CCN(Cc3ccncc3)CC2)CC1 | inactive | –
21 | CC(C)(C)CC(C)(C)c1ccc(O)c(C[N+](C)(C)[O-])c1 | – | -6.26% [at 11.4 µM] (inactive)

Row | SMILES | AC50 | activity, negative = inhibition
22 | COc1cccc(Nc2ncc3nc(CCc4ccccc4)c(=O)n(Cc4cccs4)c3n2)c1 | inactive | –
23 | COc1ccc(C(=O)NCS(=O)(=O)c2ccc(C)cc2)cc1 | 6.31 µM (active) | –
24 | C[C@H]1/C=C\CC(=O)OC[C@H](C)C(=O)N2CCC[C@@H]2C(=O)OC1 | – | -9.53% [at 11.4 µM] (inactive)
25 | c1ccc(-c2noc(CSc3nnnn3C3CCCCC3)n2)cc1 | 1.26 µM (active) | –
26 | Cc1ccccc1C(=O)Nc1ccc(N2CCOCC2)nc1 | inactive | –
27 | COc1cccc(Cn2c(=O)c(-c3ccc(Cl)cc3)nc3cnc(N4CCNCC4)nc32)c1 | 25.1 µM (active) | –
28 | N=c1sccn1CC(=O)Nc1cccc(Oc2ccccc2)c1 | 15.8 µM (active) | –
29 | CCCOc1ccccc1-c1nc2n[nH]nc2c(=O)[nH]1 | inactive | –
30 | CC(C)NC[C@@H](O)COc1ccc(COCCOC(C)C)cc1 | inactive | –
31 | O=C(N/N=C/c1ccc([N+](=O)[O-])o1)c1cc(-c2ccncc2)nc2ccccc12 | 2.82 µM (active) | –
32 | Cc1ccc(S(=O)(=O)/C(C#N)=C/c2c(N3CC(C)OC(C)C3)nc3ccccn3c2=O)cc1 (configuration not stated) | 14.1 µM (active) | –
33 | Cc1ccc(/C=C2\Sc3ccccc3C2=O)s1 | 1.26 µM (active) | –
34 | N#Cc1cccc(NC(=O)N2CCCC3(CCN(C(=O)c4cccc(F)c4)CC3)C2)c1 | inactive | –
35 | COc1ccc([N+](=O)[O-])cc1NC(=S)NC(NC(=O)Cc1ccc(OC)c(OC)c1)C(Cl)(Cl)Cl (configuration not stated) | 0.708 µM (active) | –
36 | CC(C/C=N/NC(=O)COc1cc(Cl)ccc1Cl)c1ccccc1 (configuration not stated) | 0.447 µM (active) | –
37 | CC(=O)/C(=C\c1ccccc1F)C(=O)c1ccccc1 | 2 µM (active) | –
38 | C=CCSc1nc(Oc2ccccc2)c2sccc2n1 | 2.24 µM (active) | –
39 | CCCS(=O)(=O)N1CCCC(C(=O)N2CCOCC2)C1 (configuration not stated) | inactive | –
40 | CCCn1c(=O)c2c(ncn2C)n(CCC)c1=O | inactive | –
41 | CSc1nnc2c(n1)OC(C)N(C(=O)c1ccccc1)c1ccccc1-2 (configuration not stated) | inactive | –
42 | O=c1c(-c2ccccc2)nc2cnc(Oc3cccc(Cl)c3)nc2n1C1CC1 | inactive | –

Row | SMILES | AC50 | activity, negative = inhibition
43 | CC(C)COP(=O)(c1ccc(N(C)C)cc1)C(O)c1ccccc1F (configuration not stated) | 5.62 µM (active) | –
44 | Nc1ncnc2c1ncn2[C@H]1O[C@@H](C(=O)OCCO)[C@@H](O)[C@H]1O | – | 4.2% [at 11.4 µM] (inactive)
45 | Cc1ccc(NC(=O)/C(=C/c2cccc([N+](=O)[O-])c2)NC(=O)C2CCCCC2)c(C)c1 | inactive | –
46 | CNCC[C@@H](Oc1ccccc1C)c1ccccc1 | inactive | –
47 | Cc1ccn2c(NC(=O)c3ccccc3)c(-c3cccs3)nc2c1 | 17.8 µM (active) | –
48 | COc1cc(/C=C(\C#N)C(=O)NCC2CCCO2)c([N+](=O)[O-])cc1OC (configuration not stated) | 11.2 µM (active) | –
49 | Cc1ccccc1-c1cncnc1N(C)Cc1ccco1 | 5.01 µM (active) | –
50 | O=c1onc(-c2cccs2)n1Cc1ccccc1 | 1 µM (active) | –
51 | c1ccc(NN(Cc2cnccn2)c2ccccc2)cc1 | 2 µM (active) | –
52 | Cc1cccc(C)c1NC(=O)C(NC=O)c1ccccc1Cl (configuration not stated) | 7.94 µM (active) | –
53 | NC1CCN(c2cccc(Cl)n2)CC1 | inactive | –
54 | C=CCNc1nc(SCC=C)nc2ccsc12 | 8.91 µM (active) | –
55 | COCC(=O)N1CCC2(CC1)CN(c1ccccn1)C2 | inactive | –
56 | Cc1ccc(C(=O)c2cn[nH]c2-c2cc(Cl)ccc2O)cc1 | 0.708 µM (active) | –
57 | O=C(c1cc(C(F)(F)F)cc(C(F)(F)F)c1)N1CCC[C@@]2(CCN(c3ccncc3)C2)C1 | inactive | –
58 | CCOC(=O)CSC1=NC(=O)/C(=C\c2ccc(OC(C)=O)cc2)S1 | 15.8 µM (active) | –
59 | Cc1cccc(C(=O)NCN2CCN(c3ccccc3C#N)CC2)c1 | inactive | –
60 | C/C(CCC(=O)OC[C@@H]1O[C@H](C#Cc2ccccc2)C=C[C@@H]1Oc1ccc(C)cc1)=N/O[C@@H](C)CN1CCCc2nc(C)c(C)cc21 | 3.16 µM (active) | –
61 | C1=C(CN2CCOCC2)COc2c1cccc2OC[C@@H]1CNCCO1 | inactive | –
62 | CC(C)=C[C@H]1[C@@H](C(=O)Oc2ccccc2C(C)C)C1(C)C | 1.26 µM (active) | –
